Results from PubChem BioAssay (NCATS).
Inconclusive results are not listed. Calls of active or inactive are those of the source. The call rests on the fitted dose curve; in most records, active means well fitted inhibition curve with a large enough effect; inconclusive means small, poorly fitted or top-dose-only effect; inactive means flat fitted curve, though single readings scatter.

Key:
Experiment in all cases: qHTS profiling for inhibitors of Plasmodium falciparum proliferation (AID 504749); further: nearly all actives have a fitted effect of over 60% in size
Settings in all cases: P. falciparum in erythrocytes, SYBR Green DNA, 72 h; series mostly up to 28.7 µM
CP217 = tested on: CP217
Summary of the method: (§1)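 Three-day growth assay of blood-stage parasites in erythrocytes (0.3% parasitemia, 2.5% hematocrit) at 37 C, 5% CO2, quantified by SYBR Green DNA staining after overnight detergent lysis.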

CP237 = tested on: CP237
Summary of the method: as §1

CP238 = tested on: CP238
Summary of the method: as §1

CP247 = tested on: CP247
Summary of the method: as §1

CP250 = tested on: CP250
Summary of the method: as §1

CP252 = tested on: CP252
Summary of the method: as §1

CP256 = tested on: CP256
Summary of the method: as §1

CP260 = tested on: CP260
Summary of the method: as §1

CP265 = tested on: CP265
Summary of the method: as §1

CP268 = tested on: CP268
Summary of the method: as §1

CP269 = tested on: CP269
Summary of the method: as §1

CP286 = tested on: CP286
Summary of the method: as §1

CP291 = tested on: CP291
Summary of the method: as §1

CP297 = tested on: CP297
Summary of the method: as §1

CP305 = tested on: CP305
Summary of the method: as §1

CP315 = tested on: CP315
Summary of the method: as §1

CP325 = tested on: CP325
Summary of the method: as §1

CP329 = tested on: CP329
Summary of the method: as §1

CP262 = tested on: CP262
Summary of the method: as §1

CP266 = tested on: CP266
Summary of the method: as §1

Measured: Potency

COc1ccc2cc(CCC(C)=O)ccc2c1
not listed: CP262 | CP266
inactive: all other assays above

NS(=O)(=O)c1ccc(NC(=O)CCC(=O)O)cc1
not listed: CP291
inactive: all other assays above

COc1nccnc1NS(=O)(=O)c1ccc(N)cc1
not listed: CP315
inactive: all other assays above
